Where “and” joins values, the source holds several entries; their conditions need not be identical. Equal entries are not always repeated. Results filed as inconclusive are left out. Calls of active or inactive are those of the source. Unless noted, calls follow the shape of the dose curve; as a rule, active = well fitted curve in the direction sought with a large enough effect; inconclusive = small, poorly fitted or top-dose-only effect, or another doubt; inactive = no such curve, though single readings can be large; an effect the other way counts as inactive or inconclusive.
Key:
[1] = Cellular Toxicity (caspase-3) N2a (AID 665);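 also: compound exposure lasted 16 h at 37 °C before readout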
Summary of the method: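 N2a cells, 1500/well, 5 h settle at 37 °C; cpd 16 h, 37 °C; Caspase-Glo 3/7, 1 h RT; luminescence. Norm: DMSO = 0, 10 uM staurosporine = 100%. AC50, Hill fit.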

[2] = Cellular Toxicity (caspase-3) NIH 3T3 (AID 666);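 also: 0% = DMSO basal and 100% = 100 µM tamoxifen stimulation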
Summary of the method: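 Luminescence from aminoluciferin released by caspase-3/7 cleavage of a peptide substrate served as read-out. Mouse fibroblast NIH 3T3 cells were exposed to compounds over a concentration range for 16 hours, and AC50 values came from standard Hill modelling.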

[3] = Cellular Toxicity (caspase-3) Renal Proximal Tubule (AID 667);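 also: cells exposed to compound for 16 hours at 37 °C before detection; 0% = DMSO basal and 100% = 10 µM staurosporine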
Summary of the method: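 Luminescent caspase 3/7 signal from peptide-aminoluciferin cleavage measures apoptosis in freshly isolated rat kidney proximal tubule cells after 16 h compound exposure. Concentration-response data are normalized to DMSO and 10 uM staurosporine, and AC50 values come from Hill equation fits.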

[4] = molecular target: Guanine nucleotide-binding protein G(i) subunit alpha-1 (Homo sapiens) (UniProt P63096); experiment: qHTS Assay for Inhibitors of RGS12 GoLoco Motif Activity (Green Fluorophore) (AID 879);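 also: 0% = labeled peptide with Gαi1 and full inhibition = labeled peptide alone without protein; negative values mean loss of peptide binding seen as reduced polarization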
Chain of Guanine nucleotide-binding protein G(i) subunit alpha-1 (Homo sapiens) (P63096 whole entry, looked up): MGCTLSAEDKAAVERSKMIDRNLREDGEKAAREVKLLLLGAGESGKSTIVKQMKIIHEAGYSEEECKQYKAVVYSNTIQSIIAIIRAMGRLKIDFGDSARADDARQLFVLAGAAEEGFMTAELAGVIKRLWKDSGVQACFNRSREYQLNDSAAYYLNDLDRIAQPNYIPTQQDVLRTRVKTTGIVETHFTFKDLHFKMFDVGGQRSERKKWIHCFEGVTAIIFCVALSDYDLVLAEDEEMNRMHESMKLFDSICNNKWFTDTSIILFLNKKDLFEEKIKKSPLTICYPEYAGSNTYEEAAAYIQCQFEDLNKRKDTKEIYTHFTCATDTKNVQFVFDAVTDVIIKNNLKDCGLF
Summary of the method: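 Fluorescence polarization assay: 50 nM Gαi1 with 10 nM FITC-labeled RGS12 GoLoco peptide in 10 mM Tris pH 7.5, 150 mM NaCl, 0.1 mM GDP, 0.05% NP40, 10 min at room temperature with compound.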

[5] = molecular target: Cytochrome P450 3A4 (Homo sapiens) (UniProt P08684); experiment: qHTS Assay for Activators of Cytochrome P450 3A4 (AID 885); also: nearly all actives have a fitted effect of over 65% in size; also: potency is read from the fitted curve at half-maximal effect
Chain of Cytochrome P450 3A4 (Homo sapiens) (P08684 whole entry, looked up): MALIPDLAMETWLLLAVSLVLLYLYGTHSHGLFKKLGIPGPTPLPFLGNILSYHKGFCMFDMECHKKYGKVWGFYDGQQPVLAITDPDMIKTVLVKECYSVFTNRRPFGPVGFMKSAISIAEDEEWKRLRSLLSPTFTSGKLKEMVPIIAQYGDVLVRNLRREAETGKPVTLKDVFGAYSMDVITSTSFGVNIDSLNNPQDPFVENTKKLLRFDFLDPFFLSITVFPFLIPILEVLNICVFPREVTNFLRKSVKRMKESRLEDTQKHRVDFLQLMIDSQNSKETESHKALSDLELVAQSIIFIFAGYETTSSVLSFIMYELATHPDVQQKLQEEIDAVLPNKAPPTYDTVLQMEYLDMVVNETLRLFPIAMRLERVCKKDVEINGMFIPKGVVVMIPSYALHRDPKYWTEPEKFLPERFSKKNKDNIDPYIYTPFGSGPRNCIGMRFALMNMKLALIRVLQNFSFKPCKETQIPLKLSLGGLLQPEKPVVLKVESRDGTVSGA
Summary of the method: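 Human CYP3A4 (20 nM) with Luciferin-PPXE at 25 uM (its KM) in 200 mM KPO4; 10 min compound preincubation, then NADPH regeneration and 60 min reaction at RT. Luciferin read by luminescence; normalized to 57 uM ketoconazole full inhibition.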

[6] = molecular target: Cytochrome P450 2D6 (Homo sapiens) (UniProt P10635); experiment: qHTS Assay for Inhibitors and Substrates of Cytochrome P450 2D6 (AID 891); also: nearly all actives have a fitted effect of over 60% in size; also: potency is read from the fitted curve at half-maximal effect
Chain of Cytochrome P450 2D6 (Homo sapiens) (P10635 whole entry, looked up): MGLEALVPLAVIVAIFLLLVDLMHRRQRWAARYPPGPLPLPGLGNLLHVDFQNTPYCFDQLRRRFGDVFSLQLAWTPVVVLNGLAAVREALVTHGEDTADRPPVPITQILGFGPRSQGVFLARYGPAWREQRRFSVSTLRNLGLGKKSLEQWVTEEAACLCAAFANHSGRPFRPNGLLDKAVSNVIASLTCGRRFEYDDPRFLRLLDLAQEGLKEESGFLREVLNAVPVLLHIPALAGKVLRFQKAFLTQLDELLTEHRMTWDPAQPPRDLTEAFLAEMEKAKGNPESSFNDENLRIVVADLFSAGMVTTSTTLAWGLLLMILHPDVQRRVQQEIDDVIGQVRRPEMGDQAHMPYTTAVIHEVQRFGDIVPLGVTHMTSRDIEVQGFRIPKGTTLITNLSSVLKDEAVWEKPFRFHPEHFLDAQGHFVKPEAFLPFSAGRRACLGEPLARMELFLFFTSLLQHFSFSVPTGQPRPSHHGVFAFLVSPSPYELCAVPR
Summary of the method: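 Human CYP2D6 (5 nM) with 30 uM Luciferin-ME EGE (at Km) in 100 mM KPO4, compound preincubated 10 min, then NADPH regeneration system for 60 min at room temperature. Luciferin read by luminescence; normalized to 1.43 uM quinidine.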

[7] = Confirmation and Secondary Assay for Modulators of Hemoglobin Beta Chain Splicing at IVS2 654 locus (AID 910);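 also: HeLa cells stably carrying EGFP split by mutant beta-globin IVS2-654 intron; per-well total GFP intensity by laser scanning cytometry after 2-day treatment; % of control where 0% means no effect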
Summary of the method: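 Readout: per-well total peak green fluorescence (488 nm ex, 500–520 nm em) from objects 5–250 µm, reflecting correct splicing of an EGFP-654 reporter. Compounds were applied for 2 days at 37 °C to overnight-plated HeLa EGFP-654 cells; controls were DMSO and 500 nM IVS2-654 PNA.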

[8] = qHTS Assay for Identification of Small Molecule Agonists for Thrombopoietin (TPO) Signaling Pathway (AID 917); also: % is scaled to controls: 0 for no effect and ±100 for the full control effect
Summary of the method: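 Activators of TPO signaling were sought in murine Ba/F3 cells transfected with the human receptor, using a luciferase gene driven by the Glycoprotein IIb promoter; 24-hr compound exposure at 37 C alongside 26 pM TPO, in IL-3-free medium.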

[9] = Cell Viability - LYMP2-001 (AID 921);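 also: series mostly up to about 92 µM; cells exposed to compound for 24 h at 37 °C; 0% = DMSO only and full inhibition = tetraoctylammonium bromide control wells; nearly all actives have a fitted effect of over 70% in size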
Summary of the method: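 CellTiter-Glo luminescence (intracellular ATP) after 24 hr compound exposure at 37 C, 2500 lymphoblastoid cells/well in complete medium. AC50 fitted with standard Hill equation; tetraoctylammonium bromide positive control.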

[10] = Confirmation and Secondary Assay for Modulators of Hemoglobin Beta Chain Splicing at IVS2 705 locus (AID 930);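 also: HeLa cells stably expressing the EGFP-705 splicing reporter; GFP fluorescence per well restored by corrected splicing of the IVS2-705 intron in EGFP; series mostly up to about 46 µM; % of control where 0% means no effect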
Summary of the method: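 HeLa EGFP-705 reporter; 500 cells/well, o/n 37C 5% CO2; cpd 2 d; 488 ex/500-520 em laser scan; total peak GFP intensity/well. Ref: 500 nM […] antisense PNA.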

[11] = molecular target: Pyruvate kinase (Leishmania mexicana) (UniProt Q27686); experiment: qHTS Validation Assay for Inhibitors of Leishmania Mexicana Pyruvate Kinase (AID 945);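 also: 0% = DMSO only neutral control wells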
Chain of Pyruvate kinase (Leishmania mexicana) (Q27686 2-499 E452W): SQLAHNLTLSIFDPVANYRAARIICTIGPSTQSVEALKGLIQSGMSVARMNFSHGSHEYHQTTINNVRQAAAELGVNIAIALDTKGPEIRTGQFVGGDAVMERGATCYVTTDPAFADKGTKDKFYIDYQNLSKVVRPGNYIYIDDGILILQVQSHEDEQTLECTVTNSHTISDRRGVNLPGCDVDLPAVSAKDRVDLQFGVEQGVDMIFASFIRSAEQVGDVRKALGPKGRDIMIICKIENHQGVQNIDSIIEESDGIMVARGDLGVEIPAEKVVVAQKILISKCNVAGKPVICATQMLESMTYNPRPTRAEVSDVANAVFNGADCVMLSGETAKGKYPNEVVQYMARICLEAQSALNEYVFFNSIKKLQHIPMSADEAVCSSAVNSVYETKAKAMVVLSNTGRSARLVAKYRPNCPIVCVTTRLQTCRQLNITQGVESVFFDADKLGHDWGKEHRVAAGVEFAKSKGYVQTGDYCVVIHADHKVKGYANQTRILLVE
Summary of the method: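 Substrate mix (0.5 mM PEP, 0.1 mM ADP, 7 mM MgCl2, 50 mM KCl, pH 7.2 imidazole) received compound by pin tool, then 0.2 nM LmPYK E451W. After 1 h at room temperature, PKLight was added and luminescence measured.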

[12] = MultiTox-Fluor Cytotoxicity Assay - LYMP1-001 - Dead Cells (AID 946);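 also: 0% = DMSO and 100% = tetraoctylammonium bromide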
Summary of the method: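 LYMP1-001 lymphoblastoid cells (2500/well) treated 16 h at 37 C. Dead-cell protease cleavage of bis-AAF-R110 read at Ex/Em 485/520. Normalized to DMSO and 15 uM tetraoctylammonium bromide; AC50 from Hill fits.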

[13] = molecular target: Cytochrome P450 2C9 (Homo sapiens) (UniProt P11712); experiment: qHTS Assay for Inhibitors and Substrates of Cytochrome P450 2C9 (AID 883); also: nearly all actives have a fitted effect of over 60% in size; also: potency is read from the fitted curve at half-maximal effect
Chain of Cytochrome P450 2C9 (Homo sapiens) (P11712 whole entry, looked up): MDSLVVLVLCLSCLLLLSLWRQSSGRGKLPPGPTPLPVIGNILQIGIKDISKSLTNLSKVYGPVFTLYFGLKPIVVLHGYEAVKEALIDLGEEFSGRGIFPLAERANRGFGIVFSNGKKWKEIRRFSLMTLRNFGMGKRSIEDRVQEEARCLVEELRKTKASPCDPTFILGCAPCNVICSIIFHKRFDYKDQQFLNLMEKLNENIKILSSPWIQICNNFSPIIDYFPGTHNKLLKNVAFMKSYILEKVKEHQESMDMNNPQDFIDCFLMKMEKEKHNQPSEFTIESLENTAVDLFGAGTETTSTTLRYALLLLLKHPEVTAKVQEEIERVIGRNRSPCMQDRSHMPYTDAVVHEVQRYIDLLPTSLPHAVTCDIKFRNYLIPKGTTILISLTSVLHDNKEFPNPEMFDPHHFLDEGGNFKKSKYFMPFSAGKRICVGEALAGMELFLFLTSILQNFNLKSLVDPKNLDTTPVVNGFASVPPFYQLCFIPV
Summary of the method: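 Turnover of Luciferin-H (100uM, KM) by 10nM human CYP2C9 was measured over 60 min at 37C with NADPH regeneration; inhibitors and some substrates reduce luminescence. Data normalized to sulphaphenazole 57uM.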

[14] = molecular target: Cytochrome P450 3A4 (Homo sapiens) (UniProt P08684); experiment: qHTS Assay for Inhibitors and Substrates of Cytochrome P450 3A4 (AID 884); also: series mostly up to about 57 µM; % is scaled to controls: 0 for no effect and ±100 for the full control effect; nearly all actives have a fitted effect of over 50% in size
Summary of the method: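 20 nM human CYP3A4 with 25 uM Luciferin-PPXE (at KM) in 200 mM KPO4, preincubated 10 min with compound; NADPH regeneration started a 60 min RT reaction. Luciferin detected by luminescence, normalized to 57 uM ketoconazole as full inhibition.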

[15] = qHTS Assay for Identification of Small Molecule Antagonists for NFkB Signaling Pathway (AID 895; active = well fitted inhibition curve with a large enough effect in the signal ratio, with a control signal flat, not every such curve was filed as active; the % refers to the signal ratio; also: potency is read from the fitted curve at half-maximal effect)
Summary of the method: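 Beta-lactamase reporter read-out (460 and 530 nm emission ratio, 405 nm excitation, 2 hrs substrate loading RT) after 5 hr stimulation with 10 pM TNF alpha in compound-treated NFkB-bla ME-180 cells in low-serum medium.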

[16] = molecular target: Cytochrome P450 2C19 (Homo sapiens) (UniProt P33261); experiment: qHTS Assay for Inhibitors and Substrates of Cytochrome P450 2C19 (AID 899); also: % is scaled to controls: 0 for no effect and ±100 for the full control effect; nearly all actives have a fitted effect of over 60% in size
Chain of Cytochrome P450 2C19 (Homo sapiens) (P33261 whole entry, looked up): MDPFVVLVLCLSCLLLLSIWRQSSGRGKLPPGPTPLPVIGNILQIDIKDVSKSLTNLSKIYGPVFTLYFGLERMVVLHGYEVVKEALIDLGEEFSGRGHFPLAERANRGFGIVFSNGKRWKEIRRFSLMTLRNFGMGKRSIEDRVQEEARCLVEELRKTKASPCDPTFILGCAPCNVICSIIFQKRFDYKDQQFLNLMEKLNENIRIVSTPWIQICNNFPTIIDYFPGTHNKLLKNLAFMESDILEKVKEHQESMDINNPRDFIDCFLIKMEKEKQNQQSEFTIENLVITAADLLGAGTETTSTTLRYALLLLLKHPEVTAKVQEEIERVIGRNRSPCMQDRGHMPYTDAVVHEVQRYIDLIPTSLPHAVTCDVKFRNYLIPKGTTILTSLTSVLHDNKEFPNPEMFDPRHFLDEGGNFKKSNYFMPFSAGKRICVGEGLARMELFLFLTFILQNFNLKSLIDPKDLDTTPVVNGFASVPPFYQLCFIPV
Summary of the method: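 Reactions contain 5nM enzyme, 10uM Luciferin-H EGE (KM) and 50mM KPO4; compound preincubates 10 min at 37C, NADPH regeneration starts turnover for 60 min. Luminescence after detection reagent gives activity.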

[17] = qHTS Assay for Identification of Small Molecule Agonists for Hypoxia Response Element Signaling Pathway (AID 914; active = well fitted activation curve with a large enough effect in the signal ratio, with a control signal flat, not every such curve was filed as active; the % refers to the signal ratio; also: % of control where 0% means no effect); conditions: ME-180 (cervical carcinoma) HRE-bla reporter, beta-lactamase ratio, CoCl2, 17 h; hits give high values
Summary of the method: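 Read-out: CCF4 FRET ratio of 460nm to 530nm emission (excitation 405nm) after 2.5 hours at room temperature, taken from HRE-bla ME-180 cells that had been exposed to compound and EC50 CoCl2 for 17 hours.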

[18] = molecular target: Muscarinic acetylcholine receptor M1 (Rattus norvegicus) (UniProt P08482); experiment: qHTS Assay for Antagonists of Acetylcholine Muscarinic M1 Receptor: Kinetic Measurement of Intracellular Calcium Response (AID 943);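 also: Fluo-4 calcium signal as peak divided by basal fluorescence over 4 min; series mostly up to about 35 µM; nearly all actives have a fitted effect of over 75% in size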
Chain of Muscarinic acetylcholine receptor M1 (Rattus norvegicus) (P08482 whole entry, looked up): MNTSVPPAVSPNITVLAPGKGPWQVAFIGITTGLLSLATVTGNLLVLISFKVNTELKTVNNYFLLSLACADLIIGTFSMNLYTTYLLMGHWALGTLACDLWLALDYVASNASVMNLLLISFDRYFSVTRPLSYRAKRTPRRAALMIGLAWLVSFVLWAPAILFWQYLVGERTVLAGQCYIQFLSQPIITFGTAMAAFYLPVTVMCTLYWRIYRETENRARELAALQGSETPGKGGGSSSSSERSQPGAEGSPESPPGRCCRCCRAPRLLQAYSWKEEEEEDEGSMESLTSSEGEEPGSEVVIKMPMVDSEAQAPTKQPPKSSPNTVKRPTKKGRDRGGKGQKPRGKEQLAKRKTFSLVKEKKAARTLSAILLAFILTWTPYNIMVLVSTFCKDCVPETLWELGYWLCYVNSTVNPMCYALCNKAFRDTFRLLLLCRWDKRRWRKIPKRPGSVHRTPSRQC
Summary of the method: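 Rat M1-CHO cells, 2000/well, overnight → Fluo-4 no-wash dye with probenecid, 1 h 37C → compound 10 min, room temp → basal read 6 s → carbachol EC80 (100 nM) → 4 min kinetic read; peak/basal.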

[19] = molecular target: Muscarinic acetylcholine receptor M1 (Rattus norvegicus) (UniProt P08482); experiment: qHTS Assay for Antagonists of Acetylcholine Muscarinic M1 Receptor: Measurement of IP-One Response (AID 944); also: nearly all actives have a fitted effect of over 75% in size
Summary of the method: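 M1-CHO (rat), 2000 cells/well, overnight recovery; cpd 10 min; carbachol EC80 (200 nM), 30 min, HEPES buffer + 50 mM LiCl pH 7.4; IP-One HTRF, Ex 337, Em 620/665 nm.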

[20] = qHTS Assay for Identification of Small Molecule Antagonists for Thrombopoietin (TPO) Signaling Pathway (AID 918); conditions: TPO-dependent cell signaling reporter, antagonist mode; also: potency is read from the fitted curve at half-maximal effect; nearly all actives have a fitted effect of over 60% in size
Summary of the method: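 Ba/F3 (murine, hTPO-R, GPIIb-luc reporter); overnight IL-3 withdrawal; cpd + TPO 26 pM final (EC50); 24 h 37 C/5% CO2; Steadylite luminescence after 10 min RT.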

COc1ccc(CN(CCN(C)C)c2ccccn2)cc1
inactive: outcome [1] | outcome [2] | outcome [3] | Potency [4] | Potency [5] | outcome [7] | outcome [8] | outcome [9] | outcome [10] | Potency [11] | outcome [12]
active: Potency [6] 501 nM and 126 nM

O=C(CCCN1CCC(O)(c2cccc(C(F)(F)F)c2)CC1)c1ccc(F)cc1
inactive: Potency [4]

NC(=O)N1c2ccccc2C=Cc2ccccc21
inactive: outcome [1] | outcome [2] | outcome [3] | Potency [4] | Potency [13] | outcome [14] | Potency [6] | Potency [15] | Potency [16] | outcome [7] | activation [17] -7.9% and -9.09% and -6.88% | outcome [8] | outcome [9] | outcome [12]

CCN(CC)CCNC(=O)c1cc(S(C)(=O)=O)ccc1OC
inactive: Potency [4] | Potency [13] | outcome [14] | Potency [15] | outcome [7] | outcome [8] | Potency [11]

CCCOc1ccccc1-c1nc2n[nH]nc2c(=O)[nH]1
inactive: Potency [4] | outcome [14] | Potency [15] | outcome [7] | outcome [8] | outcome [10] | Potency [11]

CC(C)NNC(=O)c1ccncc1
inactive: Potency [4] | outcome [14] | outcome [7] | outcome [8] | outcome [10]

Cc1ccc(=O)n(-c2ccccc2)c1
inactive: Potency [4] | Potency [13] | Potency [6] | Potency [15] | Potency [16] | outcome [8] | Potency [18] | Potency [19]

COc1cc2c(cc1OC)-c1cc(=Nc3c(C)cc(C)cc3C)n(C)c(=O)n1CC2
active: Potency [13] 1.26 µM | Potency [15] 5.62 µM
inactive: Potency [4] | Potency [5] | Potency [11]

CC[N+](C)(C)c1cccc(O)c1
inactive: Potency [4] | outcome [14] | Potency [15] | outcome [7] | outcome [8] | outcome [10] | Potency [11]

O=c1[nH]c(=O)n([C@H]2C[C@H](O)[C@@H](CO)O2)cc1Br
inactive: outcome [1] | outcome [2] | outcome [3] | Potency [4] | outcome [14] | Potency [15] | outcome [8] | outcome [9] | Potency [18] | Potency [11] | outcome [12]

Cc1ccc(Cl)c(Nc2ccccc2C(=O)O)c1Cl
active: Potency [13] 7.94 µM and 1.26 µM | Potency [5] 20 µM and 12.6 µM and 25.1 µM
inactive: Potency [4] | outcome [14] | outcome [7] | outcome [8]

Nc1ncn([C@@H]2O[C@H](CO)[C@@H](O)[C@H]2O)c(=O)n1
inactive: outcome [1] | outcome [2] | outcome [3] | Potency [4] | outcome [7] | outcome [10] | Potency [19] | Potency [11]
active: Potency [20] 3.16 µM

C[C@H](CS)C(=O)N1CCC[C@H]1C(=O)O
inactive: Potency [4] | Potency [13] | outcome [14] | Potency [6] | Potency [16] | Potency [11]

CCO/C([O-])=N/c1c[n+](N2CCOCC2)no1
inactive: Potency [4] | Potency [13] | Potency [5] | Potency [6] | Potency [16] | outcome [7] | outcome [8] | outcome [10] | Potency [18]

CN(C)C(=O)Oc1cccc([N+](C)(C)C)c1
inactive: Potency [4] | outcome [14] | Potency [15] | outcome [7] | outcome [8]

CN(C)C(=O)Oc1ccc[n+](C)c1
inactive: Potency [4] | outcome [14] | outcome [7] | outcome [8]
